Measured values published in PubChem BioAssay (NCATS).
Unmarked numbers belong to inactive results. Records with an inconclusive call do not appear. A call without a number means that no potency is given here. Activity calls are given as the source filed them. Unless noted, the call rests on the fitted dose curve; in most records, active means well fitted curve in the direction sought with a large enough effect; inconclusive means small, poorly fitted or top-dose-only effect, or another doubt; inactive means no such curve, though single readings can be large; an effect the other way counts as inactive or inconclusive.

Experiments:
[1] = molecular target: Arylsulfatase A (Homo sapiens) (UniProt P15289); experiment: qHTS screen for enhancers of Arylsulfatase A (ASA1): LOPAC Validation Assay (AID 720538); conditions: ASA enzyme activity, LOPAC qHTS enhancer assay; series mostly up to 57.5 µM
Chain of Arylsulfatase A (Homo sapiens) (P15289 whole entry, looked up): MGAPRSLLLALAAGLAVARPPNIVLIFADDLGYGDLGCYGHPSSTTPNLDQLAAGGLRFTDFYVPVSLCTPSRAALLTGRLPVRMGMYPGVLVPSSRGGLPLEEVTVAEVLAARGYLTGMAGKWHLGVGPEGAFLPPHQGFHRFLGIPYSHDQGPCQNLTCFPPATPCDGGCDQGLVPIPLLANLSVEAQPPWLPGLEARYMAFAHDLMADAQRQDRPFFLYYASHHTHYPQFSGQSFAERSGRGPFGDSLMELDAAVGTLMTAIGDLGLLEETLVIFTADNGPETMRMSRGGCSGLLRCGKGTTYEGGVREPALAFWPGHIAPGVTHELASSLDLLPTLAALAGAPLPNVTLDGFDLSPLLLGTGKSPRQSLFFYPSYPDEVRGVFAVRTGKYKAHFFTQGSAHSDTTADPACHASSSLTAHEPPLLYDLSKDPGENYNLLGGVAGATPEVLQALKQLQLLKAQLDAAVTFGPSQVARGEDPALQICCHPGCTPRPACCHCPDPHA
How it was run: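 MLD patient fibroblasts (SV40, ASA-I179S), 1536-well; adhere 6 hrs; cpd 48h, 37 degree C, 5% CO2; pNCS 0.5mM final in lysis buffer, 14h RT; stop 1N NaOH final; fluor. Ex525/Em598.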

[2] = qHTS for compounds that reverse cellular toxicity of Amyloid beta (A-beta) peptide in yeast: LOPAC Validation Assay (AID 720559); conditions: yeast expressing A-beta; series mostly up to 46.1 µM
How it was run: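 Medium dispensed, compounds pinned, A-beta yeast suspension added; plates held at 30 C for 48 hr; absorbance measured at 600 nm to gauge growth; values scaled between DMSO and FeCl3/clioquinol (equimolar) controls.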

[3] = qHTS for Activators of Parkin Expression: LOPAC Validation Assay (NLuc Reporter) (AID 720572; further: potency means the concentration at half of the fitted maximal effect); conditions: Parkin promoter NanoLuc reporter cells, luminescence; series mostly up to 46.1 µM
How it was run: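 Parkin promoter-driven FLuc/NLuc neuronal reporter cells; 24 h plating, 7-pt dose response, 24 h at 37 C/5% CO2; FLuc then NanoLuc reagent, 10 min each, luminescence; DMSO/positive control normalized.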

[4] = qHTS for Activators of Parkin Expression: LOPAC Validation Assay (FLuc Reporter) (AID 720573; further: potency means the concentration at half of the fitted maximal effect); conditions: Cell line, PRKN promoter firefly luciferase reporter; series mostly up to 46.1 µM
How it was run: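 Cells seeded, 24 h; compounds pinned, 7-pt dose response; 24 h at 37 C/5% CO2; volume reduced; FLuc reagent 10 min RT; luminescence read. Normalization: DMSO = 0, positive control = 100%.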

[5] = qHTS assay for small molecule agonists of the antioxidant response element (ARE) signaling pathway measured by Nrf2-dependant transcriptional activity - cell viability counter screen (AID 720653; active means well fitted curve in the direction sought with a large enough effect in the repeat runs; an effect the other way counts as inactive or inconclusive); conditions: ARE-bla HepG2 viability, CellTiter-Glo ATP luminescence, 16 h; active compounds read low
How it was run: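 Cytotoxicity counter screen: intracellular ATP quantified by CellTiter-Glo luminescence in the same ARE-bla HepG2 plates, after 16 h compound exposure and a 2 h beta-lactamase substrate step.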

Row | SMILES | Potency [1] | outcome [2] | Potency [3] | Potency [4] | max response [5] [%]
1 | CNc1ncnc2c1ncn2[C@H]1C[C@H](OP(=O)(O)O)[C@@H](COP(=O)(O)O)O1 | inactive | inactive | inactive | inactive | –
2 | CCCC(=O)NCCc1c2n(c3ccc(OC)cc13)CCCc1ccccc1-2 | inactive | inactive | inactive | inactive | –
3 | CN1C2CCC1CC(OC(c1ccccc1)c1ccccc1)C2 (centres undefined) | inactive | inactive | inactive | inactive | –
4 | NC(=O)c1cc[n+](CC2=C(C(=O)O)N3C(=O)[C@@H](NC(=O)[C@@H](c4ccccc4)S(=O)(=O)[O-])[C@H]3SC2)cc1 | inactive | inactive | inactive | inactive | –
5 | CNCCc1cnc(CCC(c2ccccc2)c2ccccc2)[nH]1 | inactive | inactive | inactive | inactive | –
6 | C[C@H]1CC2C3CCC4=CC(=O)C=C[C@]4(C)[C@@]3(Cl)[C@@H](O)C[C@]2(C)[C@@]1(O)C(=O)CO (some centres undefined) | inactive | inactive | inactive | inactive | –
7 | O=C(O)[C@H]1NCCC[C@H]1C(=O)O | inactive | inactive | inactive | inactive | –
8 | NC(C(=O)N[C@@H]1C(=O)N2C(C(=O)O)=C(Cl)CS[C@H]12)c1ccccc1 (some centres undefined) | inactive | inactive | inactive | inactive | –
9 | CC(=O)O[C@H]1CC2(C)[C@@H](C[C@@H](O)[C@H]3[C@@]4(C)CC[C@@H](O)[C@@H](C)[C@@H]4CC[C@@]32C)C1=C(CCC=C(C)C)C(=O)O (some centres undefined) | inactive | inactive | inactive | inactive | –
10 | CN(CC[C@@H](Oc1ccc(C(F)(F)F)cc1)c1ccccc1)CC(=O)O | inactive | inactive | inactive | inactive | –
11 | O=C(O)C1=CCNCC1 | inactive | inactive | inactive | inactive | –
12 | O=c1[nH]ccc2c(O)cccc12 | inactive | inactive | inactive | inactive | –
13 | NC1(C(=O)O)CCc2cc(C(=O)O)ccc21 (centres undefined) | inactive | inactive | inactive | inactive | –
14 | O=C(c1ccc2c(c1)OCCO2)N1CCCCC1 | inactive | inactive | inactive | inactive | –
15 | O=C1Cc2c([nH]c3ccc(Br)cc23)-c2ccccc2N1 | inactive | inactive | 5.8 µM (active) | 2.59 µM (active) | –
16 | CC1CCN(CC[C@H]2CCCN2S(=O)(=O)c2cccc(O)c2)CC1 | inactive | inactive | inactive | inactive | –
17 | CSc1nc(N)c2ncn([C@@H]3O[C@H](COP(=O)(O)OP(=O)(O)O)C(O)[C@H]3O)c2n1 (some centres undefined) | inactive | inactive | inactive | inactive | –

Row | SMILES | Potency [1] | outcome [2] | Potency [3] | Potency [4] | max response [5] [%]
18 | CC(C)(C)c1cc(/C=C(\C#N)C(N)=S)cc(C(C)(C)C)c1O | inactive | inactive | inactive | inactive | –
19 | O=C(OCCN1CCOCC1)C1(c2ccccc2)CCCCC1 | inactive | inactive | inactive | inactive | –
20 | CC(=O)N[C@@H](Cc1c[nH]c2ccccc12)C(=O)OCc1cc(C(F)(F)F)cc(C(F)(F)F)c1 | inactive | inactive | inactive | inactive | –
21 | N=C(N)SCCc1cnc[nH]1 | inactive | inactive | inactive | inactive | –
22 | N#Cc1cc2nc(O)c(O)nc2cc1[N+](=O)[O-] | inactive | inactive | inactive | inactive | –
23 | Nc1ncnc2c1nc(Br)n2C1OC2COP(=O)(O)O[C@@H]2C1O (some centres undefined) | inactive | inactive | inactive | inactive | –
24 | CCc1ccc2c(-c3cccc(Cl)c3)nc(=O)n(CC)c2n1 | inactive | inactive | inactive | inactive | –
25 | CCCCCCCCCCCCCCC[C@H](O)[C@H](N)CO | inactive | inactive | inactive | inactive | –
26 | O=c1cc(-c2ccccc2F)[nH]c2cc3c(cc12)OCO3 | inactive | inactive | inactive | inactive | –
27 | CC(/C=C/c1cccc(Oc2ccc(F)cc2)c1)N(O)C(N)=O (centres undefined) | inactive | inactive | inactive | inactive | –
28 | CCCOC(=O)c1c(-c2ccccc2)nc(CC)c(C(=O)SCC)c1CCC | inactive | inactive | inactive | inactive | –
29 | Oc1ccc(Cn2cc[nH]c2=S)cc1 | inactive | inactive | inactive | inactive | –
30 | CC(N)(C(=O)O)c1ccc(C(=O)O)cc1 (centres undefined) | inactive | inactive | inactive | inactive | –
31 | CC(C)C[C@H](NC(=O)C1OC1C(=O)O)C(=O)NCCCCN=C(N)N (some centres undefined) | inactive | inactive | inactive | inactive | –
32 | NC1(C(=O)O)CC1 | inactive | inactive | – | inactive | –
33 | NCCS(=O)O | inactive | inactive | – | inactive | –
34 | CC1=C(/C=C/C(C)=C/C=C/C(C)=C\C(=O)O)C(C)(C)CCC1 | inactive | inactive | inactive | – | 3.98
